# From PubChem BioAssay (NCI)
# About 79,000 compounds went through this panel and 15% of them were active in at least one assay; those are over-represented in the sample as a whole. Unmarked numbers belong to inactive results. Active and inactive are the calls of the source. No stated cut-off is given here; in the data, active means growth inhibition above about 70%; inactive means the rest.
# Assay: NCI Yeast Anticancer Drug Screen. Data for the mlh1 rad18 strain (AID 175)
# Settings: S. cerevisiae mlh1 rad18 strain growth inhibition; at 50.0 µM; hits give high values
# Summary of the method: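 Cells of a genetically altered yeast strain, deficient in DNA damage repair, were treated with compound. Their growth was then compared with that of vehicle-treated cultures to give inhibition.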
row,SMILES,growth inhibition
1,NC(=O)c1cc(OCc2ccccc2)nc2nc(Cl)nc(N)c12,5.05%
2,O=c1cc(-c2ccccc2)c2ccccc2[nH]1,-1%
3,CCC(/C=C/c1ccccc1)=N\NC(=O)c1ccc(Cl)cc1,7.95%
4,CC(C)C1OC2(C)OC(=N)C1(C#N)C(C#N)(C#N)C2C (stereo unspecified),-13.8%
5,O=[N+]([O-])c1ccc(-c2noc(-c3ccccc3)c2C2=NCCN2)cc1,7.6%
6,O=c1[nH]nc(Cc2ccccc2)n1/N=C/c1cccnc1,45.6%
7,COc1ccc(NC2=CC(=O)c3ccccc3C2=O)cc1,-7.1%
8,CSc1ccc(NC(=O)c2ccc([N+](=O)[O-])cc2)cc1,3.05%
9,CCCCCCCCCCCCCCCCCC(=O)OCC(CO)OC(=O)CCCCCCCCCCCCCCCCC (stereo unspecified),29.7%
10,CC1=CCCC(C)(C)C1/C=C/C(=O)O (stereo unspecified),-9.2%
11,O=C(/C=N/O)Nc1cccc(Cl)c1I,10.4%
12,CCC(CCN(C)C)(OC(C)=O)c1ccccc1 (stereo unspecified),-15.8%
13,CC(=O)OCC1OC(c2ccccc2)C/C(=N/O)C1OC(C)=O (stereo unspecified),97.7% (active)
14,CCCS(=O)(=O)CCC(=O)c1ccccc1,2.7%
15,CCC(CC)COC(=O)c1ccccc1C(=O)OCC(CC)CC,-16%
16,O=C1C2=C(c3ccccc31)C(c1ccccc1Cl)N1C(=O)CCSC1=N2 (stereo unspecified),-3.45%
17,Cc1ccc(-c2cc(-c3cc(-c4ccc(C)cc4)nc(N)n3)nc(N)n2)cc1,-13%
18,Cc1cc(Cc2ccc3c(c2)OCO3)ccc1OCC(=O)O,23.8%
19,COc1cc(C2C(C(=O)Nc3ccccc3C)=C(C)NC(C)=C2C(=O)Nc2ccccc2C)ccc1O,-9.95%
20,CC(=O)OC/C=C(\C)CC(/C=C(C)/C=C/C1=C(C)CCCC1(C)C)S(=O)(=O)c1ccccc1 (stereo unspecified),-5.15%
21,COc1cc2c(c(O)c1C)C(=O)CC(c1ccccc1)O2 (stereo unspecified),11.7%
22,c1ccc(C(c2cccc3c2ccc2ccccc23)C(c2ccccc2)c2cccc3c2ccc2ccccc23)cc1 (stereo unspecified),-12.7%
23,COc1c2ccoc2cc2oc(=O)ccc12,20.4%
24,O=C(O)c1ccc(O)c(C(=O)O)c1,16.8%
25,CS(=O)(=O)Oc1ccccc1OS(C)(=O)=O,-9.65%
26,c1ccc2c(c1)Cc1ccc3ccccc3c1-2,35.1%
